Test results published in PubChem BioAssay AID504444 (National Center for Advancing Translational Sciences (NCATS), 2011).
Where “and” joins values, the source holds several entries; their conditions need not be identical. Equal values may be shown once. Screen size: about 360,000 compounds; about 7,500 (2.1%) were called active. About 20% were inconclusive and are not listed. The sample holds actives, similar compounds and a random draw of the others, so the mix is not that of the screen. Calls come from the whole dose curve; as a rule, active = well fitted inhibition curve with a large enough effect; inconclusive = small, poorly fitted or top-dose-only effect, or effect the other way; inactive = flat fitted curve, though single readings scatter.

Experiment: Nrf2 qHTS screen for inhibitors; note: nearly all actives have a fitted effect of over 60% in size
Details: A549 ARE-Fluc reporter, luciferase luminescence, 18-24 h; series mostly up to 46 µM; activity change, negative = inhibition: at the top concentration
How it was run: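 Quantitative HTS in A549 cells stably bearing an antioxidant response element-firefly luciferase construct. Inhibition of Nrf2-driven transcription was scored by luminescence after 18-24 h of compound exposure at 37 °C.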
% is set by controls: 0 for no effect and ±100 for the full control effect; potency is the fitted concentration of half-maximal effect.

Structure (SMILES)	activity change, negative = inhibition	Potency
CCCNC(=O)C(CC)n1nc(CC)n2c(cc3oc(C)cc32)c1=O (stereo not given)	-22.5% (inactive)	
Cc1ccc2onc(CC(=O)N3CCN(c4ccc(Cl)cc4)CC3)c2c1	23.1% (inactive)	
CCCCCCCCNS(=O)(=O)CCNC1CCCCC1	17.5% (inactive)	
O=C(Nc1ccc(OC(F)(F)F)cc1)C1CCCN(S(=O)(=O)c2ccc(Br)s2)C1 (stereo not given)	-12.6% (inactive)	
Cc1ccc(OC(=O)CSc2nnc(-c3cccs3)o2)cc1	1.89% (inactive)	
CCc1cccc(NC(=O)CN(c2ccc(C)c(C)c2)S(=O)(=O)c2ccsc2C(=O)OC)c1	2.91% (inactive)	
CC1CCc2[nH]c3ccc(C(=O)N(C)CC(=O)Nc4cccc(F)c4)cc3c2C1 (stereo not given)	2.56% (inactive)	
Cc1ccc(N2CCN(C3=NC(=O)/C(=C\c4cccs4)S3)CC2)cc1	-1.2% (inactive)	
O=C(CN1C(=O)c2ccccc2S1(=O)=O)NC1CCCCC1	3.92% (inactive)	
Cc1ccc(CN(C(=O)c2ccccc2[N+](=O)[O-])c2ccccn2)cc1	0.431% (inactive)	
O=C(Nc1cccc(Cl)c1N1CCOCC1)c1ccc2c(c1)OCCO2		23.1 µM (active)
CCOc1cc(N2CCOCC2)c(OCC)cc1NC(=O)COc1cccc(Cl)c1	-6.27% (inactive)	
CCOC(=O)c1c(-c2ccc(OC)cc2)oc2ccc(OCc3ccc(C(=O)OC)cc3)cc12	-9.39% (inactive)	
CCN1CCC(N(Cc2ccc(F)cc2)C(=O)Nc2cc(C)ccc2C)CC1	0.308% (inactive)	
CC(=O)c1c(C)[nH]c(C(=O)OCC(=O)Nc2c(C)n(C)n(-c3ccccc3)c2=O)c1C	-19% (inactive)	
CN(C)CCCNC(=O)/C=C/c1ccc(OCc2c(F)cccc2Cl)cc1		20.6 µM (active)
CN(C)Cc1cn(-c2ccccc2)nc1-c1ccccc1	-3.78% (inactive)	
COc1ccc(NC(=O)CN(C)CC(=O)Nc2cccc(C(F)(F)F)c2)cc1	-28.1% (inactive)	
Cc1cc(C)cc(NS(=O)(=O)c2ccc(Oc3ncc(C(F)(F)F)cc3Cl)cc2)c1		4.11 µM (active)
C=CC(=O)Nc1ccc(Nc2ccnc(Nc3ccc(N4CCN(C)CC4)cc3)n2)cc1		14.6 µM (active)
Cc1cc(C)cc(OCC(=O)Nc2ccc(N3CCOCC3)cc2N2CCOCC2)c1	-24.6% (inactive)	
Cc1ccc(N2CC(C(=O)Nc3ccc(S(=O)(=O)N4CCCC4)cc3)CC2=O)cc1C (stereo not given)	-26.7% (inactive)	
CCN(CC)S(=O)(=O)c1ccc(N2CCCC2)c(NC(=O)c2ccc([N+](=O)[O-])o2)c1	-12.4% (inactive)	
CCN1C[C@@H]2[C@@H]3C(=O)N(Cc4ccccc4)C(=O)[C@@H]3[C@](Cc3ccccc3)(C(=O)OC)N2C1=NC1CCCCC1	-21.2% (inactive)	
CC1CCCCN1CC(=O)N1CCCc2c1c(=O)oc1ccc(OCc3ccccc3)cc21 (stereo not given)	-15.1% (inactive)	

Structure (SMILES)	activity change, negative = inhibition	Potency
O=C1C(F)N([S+](=O)([O-])c2ccc3c(c2)OCCO3)CCN1[S+](=O)([O-])c1c(F)cccc1F (stereo not given)	1.59% (inactive)	
Cn1c(SCC(=O)N2CCCc3ccccc32)nc2ccccc2c1=O		18.4 µM (active)
O=[N+]([O-])c1cccc2ncccc12	-7.71% (inactive)	
CCOC(=O)C1CCN(c2ncnc3c2c(-c2ccccc2)cn3-c2ccc(C)cc2)CC1	8.13% (inactive)	
Cc1cc(NC(=O)CSc2nnnn2-c2ccc(F)cc2)no1	6.18% (inactive)	
Cc1ccccc1NC(=O)NNC(=O)OC(C)(C)C	4.49% (inactive)	
COc1ccccc1-c1ccnc2[nH]n(-c3ccccc3)c(=O)c12	-1.14% (inactive)	
CC(C)Cn1c(-c2ccc(S(=O)(=O)N3CCOCC3)cc2)csc1=Nc1cc(Cl)ccc1Cl	-3.88% (inactive)	
CC1CCCCC1NC(=O)NC(=O)COC(=O)C1=NN(c2ccccc2)C(=O)CC1 (stereo not given)	-3.54% (inactive)	
CN1CCC(N(C)C(=O)c2ccc(Cl)c(S(=O)(=O)Nc3ccc(Cl)cc3)c2)CC1	3.83% (inactive)	
COc1ccc(CCNC(=O)c2cnc3sc(N4CCCCCC4)nn3c2=O)cc1OC		inactive
CN(Cc1cccnc1)C(=O)c1cc(COc2ccc3ncccc3c2)on1		4.61 µM (active)
Cc1ccc(NC(=O)c2oc3ccccc3c2NC(=O)Cc2cccs2)cc1	-2.62% (inactive)	
c1ccc(Cn2nnc3c(N4CCCCC4)ncnc32)cc1	4.62% (inactive)	
COc1ccc2[nH]c3c(C)c4cc[n+](C)cc4c(C)c3c2c1		8.2 µM (active)
Cc1ccccc1C(=O)NCCN=C1NS(=O)(=O)c2ccccc21	-8.96% (inactive)	
O=C(Nc1ccc(Cl)cc1)Nc1ccc(C(=O)N2CCOCC2)cc1	-6.09% (inactive)	
COc1ccc(-c2cc(C(F)(F)F)n3nc(-c4ccccc4)cc3n2)cc1OC	-2.55% (inactive)	
O=C(Nc1ccccc1C(=O)Nc1ccncc1)c1ccc([N+](=O)[O-])cc1	6.83% (inactive)	
O=C(Nc1ccc(C(=O)N2CCOCC2)cc1)Nc1cccc(C(F)(F)F)c1	-28.3% (inactive)	
COc1cccc2oc(CCc3ccccc3)cc(=O)c12	16.4% (inactive)	
Cc1ccc(S(=O)(=O)/N=C(\N)c2ccc(F)cc2)cc1	8.96% (inactive)	
CCCSc1ncc(Cl)c(C(=O)Nc2sc3c(c2C(=O)NCCOC)CCCC3)n1	-19.9% (inactive)	
COc1ccc(CC(=O)Nc2ccc3c(c2)CCC3)cc1S(=O)(=O)N1CCOCC1	-17% (inactive)	
COc1ccc2[nH]c3c(c2c1)CCN1C(=O)C(CC(=O)NCCCN(C)C)C[C@H](C(=O)N2CCOCC2)[C@@]31CCC1CCCC1 (stereo not given in full)	13.5% (inactive)	

Structure (SMILES)	activity change, negative = inhibition	Potency
N#CC1=C(N)Oc2cc(N)ccc2C1c1ccccc1 (stereo not given)	-15.3% (inactive)	
CCC(=O)N1CCc2cc(S(=O)(=O)NC(Cc3ccccc3)C(=O)NCc3ccccc3)ccc21 (stereo not given)	-2.93% (inactive)	
CCOC(=O)c1cc(=O)c2ccc(OCc3ccccc3)cc2o1	0.81% (inactive)	
CC(=O)Nc1cccc(/C(C)=N/NC(=O)c2c(-c3ccccc3Cl)noc2C)c1		9.2 µM (active)
CN(Cc1ccccc1)C(=O)c1ccc(COc2ccccc2)cc1	1.07% (inactive)	
CN(NS(=O)(=O)c1cccs1)c1ncc(C(F)(F)F)cc1Cl	-11.9% (inactive)	
C[C@]12CCC(=O)C=C1C=CC1C2CC[C@@]2(C)C1CC[C@@]21CCC(=O)O1 (stereo not given in full)	-16.2% (inactive)	
CC(C)OCCCNC(=O)c1cc(Sc2ccc(F)cc2)nc2ccccc12	-13.6% (inactive)	
COc1ccccc1-c1cc2nc(C)c(CCC(=O)O)c(C)n2n1		3.66 µM (active)
COc1ccc(N(C)S(=O)(=O)c2cccc3nsnc23)cc1	-6.36% (inactive)	
CN1CCN(S(=O)(=O)c2ccc(N3CCN(c4ccccc4O)CC3)c([N+](=O)[O-])c2)CC1		14.6 µM (active)
Cc1ccccc1C(=O)OC1OC(=O)C(Cl)=C1Nc1ccccc1 (stereo not given)		8.2 µM (active)
CC(C)(C)OC(=O)NCCCCCNC(=O)c1[nH]cnc1C(=O)Nc1nccs1	-19.6% (inactive)	
COc1ccc(NS(=O)(=O)c2ccc(NC(=O)c3ccc(N(C)S(C)(=O)=O)cc3)cc2)cc1		16.4 µM (active)
Cc1nc(N2CCC(C)CC2)c2c(C)c(C(=O)Nc3cc(F)ccc3C)sc2n1	-18.6% (inactive)	
CCCCNC(=O)CSc1nc2ccc(NC(=O)CSc3nnc(N)s3)cc2s1		16.4 µM (active)
CC(C)c1ccc(S(=O)(=O)Nc2ccc(O)c(Sc3nc4ccccc4s3)c2)cc1	9.38% (inactive)	
CCNS(=O)(=O)c1ccc(CCC(=O)N2CCN(c3ccc(OC)cc3)CC2)cc1	0.623% (inactive)	
Cc1cccc(C(C)C)c1NC(=O)C(NS(=O)(=O)c1cccc2nsnc12)c1ccccc1 (stereo not given)	4.2% (inactive)	
O=C(Nc1cc(S(=O)(=O)Nc2ccc(Cl)cc2)ccc1O)c1ccc(F)cc1F	-0.0591% (inactive)	
O=C(Nc1ccc(S(=O)(=O)N2CCC(c3nc4ccccc4s3)CC2)cc1)c1ccccc1F	15.9% (inactive)	
CCCN1CN=C(NS(=O)(=O)c2ccc(NC(C)=O)cc2)NC1	0.228% (inactive)	
C/C(=N\OCC(=O)O)c1ccc(Cl)cc1	1.65% (inactive)	
O=C(Cc1ccccc1)Nc1cccc(NC(=O)c2ccccc2)c1		25.9 µM (active)
CN1CCN(S(=O)(=O)c2cccc(C(=O)O)c2)CC1	8.01% (inactive)	

Structure (SMILES)	activity change, negative = inhibition	Potency
COc1ccccc1CNC(=O)CCn1c(=O)sc2ccccc21	-9.65% (inactive)	
NCCCNC(=S)NCCCN(Cc1ccc(Cl)cc1)c1ccc(Br)cn1	22.6% (inactive)	
COc1ccc(NS(=O)(=O)c2cccc(C(=O)NCCc3ccc(S(N)(=O)=O)cc3)c2)cc1	5.04% (inactive)	
COc1cccc(Oc2ccc(N)cc2)c1	14.4% (inactive)	
O=C(C(c1ccccc1)c1ccccc1)N1CCN(CC(O)COc2ccccc2)CC1 (stereo not given)	-7.54% (inactive)	
COc1ccc(-c2csc(N3CCN(Cc4ccc5c(c4)OCO5)CC3)n2)cc1	-26.4% (inactive)	
Cc1ccc(NC(=O)c2ccc(S(=O)(=O)NCC3CCCO3)cc2)cc1C (stereo not given)	2.39% (inactive)	
O=C(Cc1ccc(-n2c(=O)[nH]c3ccccc3c2=O)cc1)N1CCN(c2cccc(Cl)c2)CC1		16.4 µM (active)
Cc1ccc(S(=O)(=O)N2CCN(c3ncnc4ccccc34)CC2)cc1		2.31 µM (active) and 8.2 µM (active)
CC(C)N(C(=O)CSc1nc(COc2ccccc2)nc2ccccc12)C(C)C	-10.9% (inactive)	
Cc1cccc(-n2c(SCC(N)=O)nc3c(oc4ccccc43)c2=O)c1	1.69% (inactive)	
C[C@H](CO)N1C[C@H](C)[C@@H](CN(C)Cc2ccc(-c3ccccc3)cc2)Oc2ccc(NC(=O)Cn3cnnn3)cc2C1=O	0.445% (inactive)	
CCCOc1ccc(Cc2c(O)nc(SC)[nH]c2=O)cc1C	3.9% (inactive)	
Cc1ccc(SCC(=O)Nc2ccc3oc(-c4ccccc4F)nc3c2)cc1	4.37% (inactive)	
CCOc1cc(C(=O)N(Cc2ccccc2)c2ccc(C)cc2)ccc1OCC(=O)N1CCOCC1	-7.76% (inactive)	
Oc1ccc(Cl)cc1C1C=C(c2ccc3c(c2)OCO3)NC(c2c(F)cccc2Cl)N1 (stereo not given)	12.9% (inactive)	
O=C(COC(=O)C1CCCO1)Nc1nc(-c2ccc(F)cc2)cs1 (stereo not given)	29.5% (inactive)	
Cc1nc(N2CCOCC2)c2c(C)c(C(=O)Nc3ccc(C(F)(F)F)cc3)sc2n1		9.2 µM (active)
COc1cccc(-n2cc(C(=O)NCc3cccc(Cl)c3)c3ccccc3c2=O)c1	-15.8% (inactive)	
CCNS(=O)(=O)c1ccc(CCC(=O)N2CCN(c3cc(Cl)ccc3C)CC2)cc1		8.2 µM (active)
CCCCNc1nc2c(c(=O)[nH]c(=O)n2C)n1CCOc1ccccc1	-19.7% (inactive)	
CCOc1ccc(NC(=O)c2c(NC(=O)Cc3ccccc3)sc3c2CCC(C)C3)cc1 (stereo not given)	-14.5% (inactive)	
O=C1c2ccccc2C2=Nc3ccccc3SC(c3ccccc3F)C12 (stereo not given)		23.1 µM (active)
O=S(=O)(O)c1cc2onnc2c2ccccc12	3.56% (inactive)	
Cn1nccc1C(=O)NC1CCCc2c1cnn2-c1ccc(F)cc1F (stereo not given)		0.184 µM (active)
